Measured values reported in PubChem BioAssay AID1117353 (Cheminformatics & Chemogenomics Research Group (CCRG), …, 2015).
Calls of active or inactive are those of the source. Rule as the data show it: active = inhibition above about 50%; inactive = the rest.

molecular target: Vascular endothelial growth factor receptor 2 (Homo sapiens) (UniProt P35968); assay: VEGFR2 inhibitors, primary assay, biochemical, Homo sapiens, LANCE Ultra TR-FRET, NPC library (AID 1117353); conditions: LANCE Ultra TR-FRET kinase assay; at 20 µM (top of the series)
Sequence (P35968 whole entry, looked up): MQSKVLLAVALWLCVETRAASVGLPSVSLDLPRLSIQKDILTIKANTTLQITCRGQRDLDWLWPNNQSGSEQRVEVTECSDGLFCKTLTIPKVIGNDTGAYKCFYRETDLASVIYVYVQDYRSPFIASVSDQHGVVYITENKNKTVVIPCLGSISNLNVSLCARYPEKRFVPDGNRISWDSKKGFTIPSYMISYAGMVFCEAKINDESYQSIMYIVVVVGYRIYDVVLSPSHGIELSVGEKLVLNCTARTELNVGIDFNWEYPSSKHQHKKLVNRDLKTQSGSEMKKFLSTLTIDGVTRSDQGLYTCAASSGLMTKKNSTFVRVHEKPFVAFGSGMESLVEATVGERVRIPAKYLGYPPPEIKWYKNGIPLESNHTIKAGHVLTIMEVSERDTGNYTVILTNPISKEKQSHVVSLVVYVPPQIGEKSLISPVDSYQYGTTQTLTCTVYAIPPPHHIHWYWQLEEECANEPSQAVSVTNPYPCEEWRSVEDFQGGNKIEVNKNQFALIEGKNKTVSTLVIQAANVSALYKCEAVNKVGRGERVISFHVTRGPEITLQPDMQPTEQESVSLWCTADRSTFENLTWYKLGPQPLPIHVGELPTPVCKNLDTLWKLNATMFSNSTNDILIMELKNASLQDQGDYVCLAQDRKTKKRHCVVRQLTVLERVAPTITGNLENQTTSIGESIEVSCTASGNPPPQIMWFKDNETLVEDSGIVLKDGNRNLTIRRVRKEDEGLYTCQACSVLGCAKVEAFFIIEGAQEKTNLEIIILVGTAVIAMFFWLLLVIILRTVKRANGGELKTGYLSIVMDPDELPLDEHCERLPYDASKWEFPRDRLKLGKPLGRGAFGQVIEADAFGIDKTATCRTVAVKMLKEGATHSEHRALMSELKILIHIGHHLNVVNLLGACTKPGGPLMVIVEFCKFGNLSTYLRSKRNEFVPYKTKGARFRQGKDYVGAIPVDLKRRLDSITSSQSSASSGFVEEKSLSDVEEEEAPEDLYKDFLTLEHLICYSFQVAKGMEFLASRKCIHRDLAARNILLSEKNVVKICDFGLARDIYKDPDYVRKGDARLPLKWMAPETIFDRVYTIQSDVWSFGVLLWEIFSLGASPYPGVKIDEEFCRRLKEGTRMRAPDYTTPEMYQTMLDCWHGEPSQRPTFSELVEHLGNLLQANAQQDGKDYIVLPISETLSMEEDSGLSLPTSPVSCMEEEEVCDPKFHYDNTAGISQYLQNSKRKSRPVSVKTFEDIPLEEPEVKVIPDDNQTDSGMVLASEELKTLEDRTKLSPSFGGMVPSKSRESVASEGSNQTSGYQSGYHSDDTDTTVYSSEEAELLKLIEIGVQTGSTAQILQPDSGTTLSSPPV

inhibition, inactive:
COc1c(C)c2c(c(O)c1C/C=C(\C)CCC(=O)OCCN1CCOCC1)C(=O)OC2 -1.65%
CCCOc1ccc2nc(NC(=O)OC)[nH]c2c1 10.2%
O=C(O)c1ccc(-n2nc(-c3ccccc3O)nc2-c2ccccc2O)cc1 -16.1%
O=C1c2c(O)ccc(O)c2C(=O)c2c(NCCNCCO)ccc(NCCNCCO)c21 -38%
CCCCCCCCCCCCCCCCCCNC(=O)OC1CCN(C(=O)OC[C@H](COC(=O)N(Cc2cccc[n+]2CC)C(=O)c2ccccc2OC)OC)CC1 -459%
CCCCC1C(=O)N(c2ccccc2)N(c2ccc(O)cc2)C1=O (stereo not drawn) 29.1%
COc1cc2c(c(OC)c1OC)-c1ccc(OC)c(=O)cc1[C@@H](NC(C)=O)CC2 -20.7%
COc1cc2nc(N3CCN(C(=O)c4ccco4)CC3)nc(N)c2cc1OC -41.4%
COCc1c(C(C)C)nc(C(C)C)c(/C=C/[C@@H](O)C[C@@H](O)CC(=O)O)c1-c1ccc(F)cc1 31.8%
CC(C)C[C@H](NC(=O)[C@H](CCc1ccccc1)NC(=O)CN1CCOCC1)C(=O)N[C@@H](Cc1ccccc1)C(=O)N[C@@H](CC(C)C)C(=O)[C@@]1(C)CO1 21.4%
COc1cc([C@@H]2c3cc4c(cc3[C@H](O)[C@H]3COC(=O)[C@H]23)OCO4)cc(OC)c1OC 28.2%
O=c1c(-c2ccccc2)c1-c1ccccc1 28.3%
COC(=O)[C@H]1[C@H]2C[C@@H]3c4[nH]c5cc(OC)ccc5c4CCN3C[C@H]2C[C@@H](OC(=O)/C=C/c2ccc(O)c(OC)c2)[C@@H]1OC 16.4%
CCCSc1ccc2nc(NC(=O)OC)[nH]c2c1 -6.58%
S=c1nc[nH]c2nc[nH]c12 15.9%
COc1cc(NCc2ccc3nc(N)nc(N)c3c2C)cc(OC)c1OC 35.8%
COc1ccc2cc1Oc1ccc(cc1)C[C@H]1c3c(cc4c(c3Oc3cc5c(cc3OC)CCN(C)[C@@H]5C2)OCO4)CCN1C 30.3%
C[n+]1c2cc(N)ccc2cc2ccc(N)cc21 (tested in a mixture with another compound) -22%
Cc1ccccc1C(=O)Nc1ccc(C(=O)N2CCCC(N(C)C)c3ccccc32)cc1 (stereo not drawn) 41.5%

inhibition, active:
CNC(=O)c1ccccc1Sc1ccc2c(/C=C/c3ccccn3)n[nH]c2c1 100%
COC(=O)Nc1nc2ccc(C(=O)c3cccs3)cc2[nH]1 60%
Cc1cc(C)c(/C=C2\C(=O)Nc3ccccc32)[nH]1 98.7%
Oc1c(Cl)cc(Cl)cc1Sc1cc(Cl)cc(Cl)c1O 60.4%
